From PubChem BioAssay (NCI) come the findings set out here.

SMILES strings stand for the structures. Compounds without any hit were thinned out: in the full panel of roughly 83,000, 20% have a hit.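 Step 1: grow cells in 96-well plates. Step 2: add test compound at a single concentration. Step 3: incubate 48 h. Step 4: record percent growth.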 Active and inactive are the calls of the source. Rule for the calls: active = growth percent below 10; inactive = the rest.

One test has as its system SW-620 colon. Nature of the test: NCI-60 one-dose screen, 48 h (100 = growth as untreated, 0 = no growth, -100 = all killed). The conditions noted are these: 10 µM unless noted.
Regarding `CCN(CC)c1ccc(/C=N/NC(=O)c2ccc(S(N)(=O)=O)cc2)c(O)c1`, the growth was 35% (inactive).
In the case of `COc1ccc(/C=N/NC(=O)c2c(N)nn(C)c2Nc2ccccc2)cc1`, the growth was 16% (inactive).
`Cc1cc(NS(=O)(=O)c2ccc(NC(=O)CSc3nc4ccccc4c(=O)n3-c3ccccc3)cc2)no1`: the growth is 98.9% (inactive).
For the compound `O=C(Nc1cccc(C(F)(F)F)c1)N1CCN(c2cc(-c3cn(-c4ccccc4)nc3-c3cccc(O)c3)ccn2)CC1`, the growth is 52.3% (inactive).
Take `N#Cc1nc(-c2ccccc2)oc1N1CCC(C2(C(F)(F)F)N=N2)CC1`: the growth is 98.8% (inactive).
As for `O=C1/C(=C/c2cc(F)cc(F)c2)Cc2cc3c(cc21)OCO3`, the growth is 28.1% (inactive).
Turning to `Clc1cccc(/C=N/Nc2nc(N/N=C/c3cccc(Cl)c3)nc(N3CCCCC3)n2)c1`, the growth is 103% (inactive).
Take `Cn1c(SCC(=O)c2ccc(Br)cc2)nc2ccccc2c1=O`: the growth is 102% (inactive).
For the compound `CC(=O)C1=C(C)NC(NNc2ccccc2)=NC1c1ccc([N+](=O)[O-])cc1` (centres undefined), the growth is 73.6% (inactive).
Still for that read-out and setting: then `COc1cccc2c1[C@H](OC)[C@]13O[C@@]1(C2=O)[C@H](O)[C@H](C)[C@@](O)(C(=O)[C@@H]1O[C@H]1C)[C@@H]3O`, with -14.7% (active).
In the case of `COc1ccc(/C=N/NC(=O)CSc2nc(-c3cnccn3)cc(-c3cccs3)c2C#N)cc1`, the growth was 93% (inactive).
As to `CSc1ccc(/C(=N/N=C(N)N)c2ccc(F)cc2)cc1`, the growth is 22.2% (inactive).
Turning to `Fc1cccc(Cl)c1/C=N/Nc1nc(N/N=C/c2c(F)cccc2Cl)nc(N2CCCCC2)n1`, the growth was 17.2% (inactive).
In the case of `NNc1nnc2nc(Nc3ccccc3)nc(Nc3ccc(S(N)(=O)=O)cc3)n12`, the growth is 104% (inactive).
Turning to `O=C1[C@H]2Cc3c([nH]c4ccccc34)[C@H](c3ccc(Cl)cc3)N2C(=O)CN1C1CCN(CC2CCCCC2)CC1`, the growth was 72.5% (inactive).
`Brc1cc(-c2cc(-c3ccc4c(c3)OC=CO4)[nH]n2)cs1`: the growth is 82.1% (inactive).
Regarding `C#C[C@]1(O)CC[C@H]2[C@@H]3CC=C4c5sc(Nc6ncccc6C)nc5CC[C@]4(C)[C@H]3CC[C@@]21C`, the growth was -40.9% (active).
In the case of `CNC(=O)Nc1ccc(Nc2cc(-c3ccc(-n4cccn4)cc3)[nH]n2)c(C)c1`, the growth is 126% (inactive).
Regarding `COc1cc(C(=O)c2cc(C(C)=O)c3c(C)cccn23)cc(OC)c1OC`, the growth is 104% (inactive).
On the same count and under the same terms, then `O=C1Nc2ccccc2/C1=C/c1ccc(OCC(=O)c2ccccc2)cc1`, with 102% (inactive).
As for `Cn1cc(-c2nn3cc(-c4ccncc4)nc3s2)c2cc(Br)ccc21`, the growth was 42.3% (inactive).
Turning to `CS(=O)(=O)c1ccc(/C(=N/N=C(N)N)c2ccc(F)cc2)cc1`, the growth is 59.9% (inactive).
With `COc1cc(-c2nc(-c3ccccc3)[nH]c2-c2ccnc(NCCCNS(=O)(=O)c3ccc(C)cc3)n2)ccc1F`, the growth is 108% (inactive).
For `COc1cc(NC(=O)Nc2cccc(-c3cc(=O)c4c(OC)c(OC)c(OC)cc4o3)c2)cc(OC)c1OC`, the growth was 41.3% (inactive).
On to `CC(C)Sc1nc(-c2ccccc2)c(C#N)c(N2CCOCC2)n1`, for which the growth was 74.2% (inactive).

For a further test, the system named is MCF7 breast. Described as above. The conditions noted are these: 10 µM unless noted.
Regarding `COc1ccc(C2CC(c3cccc(OCCCCOc4cccc(C5=NN(C(C)=O)C(c6ccc(OC)cc6)C5)c4)c3)=NN2C(C)=O)cc1` (centres undefined), the growth is 39.9% (inactive).
On to `O=C(CSc1nc2ccccc2c(=O)n1-c1ccccc1)Nc1ccc(S(=O)(=O)Nc2nccs2)cc1`, for which the growth is 57.6% (inactive).
As to `COC(=O)c1ccc(NC2=C(Cl)C(=O)C(C)=C(C)C2=O)cc1`, the growth was 35.9% (inactive).
With `O=S(=O)(Oc1ccc(-c2cn3ccoc3n2)cc1)c1cccc(C(F)(F)F)c1`, the growth is 89.5% (inactive).
As for `O=C(Nc1ccc(N2CCOCC2)cc1)Nc1ccc2c(ccn2C(=O)c2cccc(F)c2)c1`, the growth is 53.2% (inactive).
Regarding `CCc1cc(OC(=O)N2CCN(CCC(C)(COC(C)(C)C)COC(C)(C)C)CC2)ccc1Nc1cc(-c2ccc(-n3cccn3)cc2)[nH]n1`, the growth was 50.1% (inactive).
On to `COC(=O)CNC(=O)c1cccc(-c2cc(=O)c3c(OC)c(OC)c(OC)cc3o2)c1`, for which the growth is 89.2% (inactive).
With `Cc1csc(/N=C(N)/N=C(\N)c2cccs2)n1`, the growth was 81.2% (inactive).
As for `C#Cc1nc(C(=O)NCCCCCCC(=O)NO)cs1`, the growth is 6.97% (active).
Take `COC(=O)c1ccc(NC2=C(Cl)C(=O)c3nc(C)ccc3C2=O)cc1`: the growth is 30.5% (inactive).
Same read-out and setting: with `O=C(Nc1ccc(N=Cc2c(O)[nH]c3ccccc23)cc1)Nc1ccc(S(=O)(=O)Nc2ncccn2)cc1` the figure was 85% (inactive).
Take `CSc1ccc(/C(=N/N=C(N)N)c2ccc(Cl)cc2)cc1`: the growth was 0.167% (active).
Turning to `O=c1[nH][nH]c(-c2ccc(F)cc2)c1-c1nc2ccccc2s1`, the growth was 81.2% (inactive).
In the case of `Clc1cccc(/C=N/Nc2nc(N/N=C/c3cccc(Cl)c3)nc(N3CCOCC3)n2)c1`, the growth is 43% (inactive).
Consider `CCN(CC)c1ccc(/C=N/NC(=O)c2ccc(S(N)(=O)=O)cc2)c(O)c1`, for which the growth was 6.43% (active).
Still for that read-out and setting: with `COc1ccc(/C=N/NC(=O)c2c(N)nn(C)c2Nc2ccccc2)cc1` the figure was 17.6% (inactive); with `Cc1cc(NS(=O)(=O)c2ccc(NC(=O)CSc3nc4ccccc4c(=O)n3-c3ccccc3)cc2)no1`, 91.4% (inactive); with `O=C(Nc1cccc(C(F)(F)F)c1)N1CCN(c2cc(-c3cn(-c4ccccc4)nc3-c3cccc(O)c3)ccn2)CC1`, 25.3% (inactive).
Regarding `N#Cc1nc(-c2ccccc2)oc1N1CCC(C2(C(F)(F)F)N=N2)CC1`, the growth was 89.1% (inactive).
As for `O=C1/C(=C/c2cc(F)cc(F)c2)Cc2cc3c(cc21)OCO3`, the growth was 29% (inactive).
Consider `Clc1cccc(/C=N/Nc2nc(N/N=C/c3cccc(Cl)c3)nc(N3CCCCC3)n2)c1`, for which the growth was 83.1% (inactive).
In the case of `Cn1c(SCC(=O)c2ccc(Br)cc2)nc2ccccc2c1=O`, the growth is 51.7% (inactive).
As to `CC(=O)C1=C(C)NC(NNc2ccccc2)=NC1c1ccc([N+](=O)[O-])cc1` (centres undefined), the growth was 75% (inactive).
Turning to `COc1cccc2c1[C@H](OC)[C@]13O[C@@]1(C2=O)[C@H](O)[C@H](C)[C@@](O)(C(=O)[C@@H]1O[C@H]1C)[C@@H]3O`, the growth is -21.3% (active).
Still for that read-out and setting: then `COc1ccc(/C=N/NC(=O)CSc2nc(-c3cnccn3)cc(-c3cccs3)c2C#N)cc1`, with 76.8% (inactive); and `CSc1ccc(/C(=N/N=C(N)N)c2ccc(F)cc2)cc1`, with 5.11% (active).
On to `Fc1cccc(Cl)c1/C=N/Nc1nc(N/N=C/c2c(F)cccc2Cl)nc(N2CCCCC2)n1`, for which the growth is 3.1% (active).
As for `NNc1nnc2nc(Nc3ccccc3)nc(Nc3ccc(S(N)(=O)=O)cc3)n12`, the growth was 97.8% (inactive).
On to `O=C1[C@H]2Cc3c([nH]c4ccccc34)[C@H](c3ccc(Cl)cc3)N2C(=O)CN1C1CCN(CC2CCCCC2)CC1`, for which the growth was 16.2% (inactive).
The same measure, in the same setting: then `Brc1cc(-c2cc(-c3ccc4c(c3)OC=CO4)[nH]n2)cs1`, with 25.1% (inactive); and `C#C[C@]1(O)CC[C@H]2[C@@H]3CC=C4c5sc(Nc6ncccc6C)nc5CC[C@]4(C)[C@H]3CC[C@@]21C`, with -48.8% (active); and `CNC(=O)Nc1ccc(Nc2cc(-c3ccc(-n4cccn4)cc3)[nH]n2)c(C)c1`, with 81.2% (inactive).
`COc1cc(C(=O)c2cc(C(C)=O)c3c(C)cccn23)cc(OC)c1OC`: the growth was 82.7% (inactive).
On the same count and under the same terms, with `O=C1Nc2ccccc2/C1=C/c1ccc(OCC(=O)c2ccccc2)cc1` the figure was 88.7% (inactive); with `Cn1cc(-c2nn3cc(-c4ccncc4)nc3s2)c2cc(Br)ccc21`, 26.2% (inactive); with `CS(=O)(=O)c1ccc(/C(=N/N=C(N)N)c2ccc(F)cc2)cc1`, 15.1% (inactive).
As for `COc1cc(-c2nc(-c3ccccc3)[nH]c2-c2ccnc(NCCCNS(=O)(=O)c3ccc(C)cc3)n2)ccc1F`, the growth was 65.4% (inactive).
Take `COc1cc(NC(=O)Nc2cccc(-c3cc(=O)c4c(OC)c(OC)c(OC)cc4o3)c2)cc(OC)c1OC`: the growth was 40.7% (inactive).
As to `CC(C)Sc1nc(-c2ccccc2)c(C#N)c(N2CCOCC2)n1`, the growth was 72.8% (inactive).
